{
  "source": "the supplement of paper PMC10933113",
  "note": "Unmarked numbers belong to inactive results.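 The calls were made as follows: active = curve rank above 3; inactive = curve rank 0.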",
  "data": [
    {"tested_on": "KeratinoSens (HaCaT ARE-luciferase) cells", "assay": "Nrf2/ARE luciferase activation call in qHTS KeratinoSens assay (1 = active, 0 = inactive)", "values": [
      {"smiles": "O=C(CCC1CCN(Cc2ccccc2)CC1)c1ccc2c(c1)NCCCC2.O=C(O)/C=C/C(=O)O", "Nrf2/ARE luciferase activation call": "not active ARE inducer (skin sensitizer alert)"},
      {"smiles": "CCOC(=O)Nc1ccc(NCc2ccc(F)cc2)nc1N.O=C(O)/C=C\\C(=O)O", "Nrf2/ARE luciferase activation call": "not active ARE inducer (skin sensitizer alert)"},
      {"smiles": "COc1ccc(CN(CCN(C)C)c2ccccn2)cc1.O=C(O)/C=C\\C(=O)O", "Nrf2/ARE luciferase activation call": "not active ARE inducer (skin sensitizer alert)"},
      {"smiles": "C[n+]1c2cc(N)ccc2cc2ccc(N)cc21.Nc1ccc2cc3ccc(N)cc3nc2c1.[Cl-]", "Nrf2/ARE luciferase activation call": "active ARE inducer (skin sensitizer alert)"},
      {"smiles": "CCN(CCCc1ccccc1)CCCc1ccccc1.O=C(O)CC(O)(CC(=O)O)C(=O)O", "Nrf2/ARE luciferase activation call": "not active ARE inducer (skin sensitizer alert)"},
      {"smiles": "O=C(O)/C=C/C(=O)O.O=C1c2ccccc2C(=O)N1CCc1noc(-c2ccc(CN3CCCCCC3)s2)n1", "Nrf2/ARE luciferase activation call": "not active ARE inducer (skin sensitizer alert)"},
      {"smiles": "CCn1cc[n+](C)c1.O=S(=O)([O-])C(F)(F)F", "Nrf2/ARE luciferase activation call": "not active ARE inducer (skin sensitizer alert)"},
      {"smiles": "CCCC[n+]1ccccc1.O=S(=O)([O-])C(F)(F)F", "Nrf2/ARE luciferase activation call": "not active ARE inducer (skin sensitizer alert)"},
      {"smiles": "NC[C@H](O)c1ccc(O)c(O)c1.O=C(O)C(O)C(O)C(=O)O.O=C(O)C(O)C(O)C(=O)O", "Nrf2/ARE luciferase activation call": "not active ARE inducer (skin sensitizer alert)"},
      {"smiles": "Cn1c(=O)c2c(ncn2C)n(C)c1=O.O=C(O)CC(O)(CC(=O)O)C(=O)O", "Nrf2/ARE luciferase activation call": "not active ARE inducer (skin sensitizer alert)"},
      {"smiles": "CCN(CC)C(=O)N1CCN(C)CC1.O=C(O)CC(O)(CC(=O)O)C(=O)O", "Nrf2/ARE luciferase activation call": "not active ARE inducer (skin sensitizer alert)"},
      {"smiles": "CN(C)CCN(Cc1ccccc1)c1ccccn1.O=C(O)CC(O)(CC(=O)O)C(=O)O", "Nrf2/ARE luciferase activation call": "not active ARE inducer (skin sensitizer alert)"},
      {"smiles": "CCN(CC)CCOC(=O)C1(c2ccccc2)CCCC1.CCN(CC)CCOC(=O)C1(c2ccccc2)CCCC1.O=S(=O)(O)CCS(=O)(=O)O", "Nrf2/ARE luciferase activation call": "not active ARE inducer (skin sensitizer alert)"},
      {"smiles": "CNC[C@H](O)c1ccc(O)c(O)c1.O=C(O)[C@H](O)[C@@H](O)C(=O)O", "Nrf2/ARE luciferase activation call": "not active ARE inducer (skin sensitizer alert)"},
      {"smiles": "CN1C(C)(C)CCCC1(C)C.O=C(O)[C@@H](O)[C@H](O)C(=O)O", "Nrf2/ARE luciferase activation call": "not active ARE inducer (skin sensitizer alert)"},
      {"smiles": "Cc1ccccc1C(OCCN(C)C)c1ccccc1.O=C(O)CC(O)(CC(=O)O)C(=O)O", "note": "(centres undefined)", "Nrf2/ARE luciferase activation call": "not active ARE inducer (skin sensitizer alert)"},
      {"smiles": "COc1cc(N)c(Cl)cc1C(=O)NC1CCN(Cc2ccccc2)CC1.O=C(O)/C=C\\C(=O)O", "Nrf2/ARE luciferase activation call": "not active ARE inducer (skin sensitizer alert)"},
      {"smiles": "C[NH+](C)CCC(c1ccc(Cl)cc1)c1ccccn1.O=C([O-])/C=C\\C(=O)O", "note": "(centres undefined)", "Nrf2/ARE luciferase activation call": "not active ARE inducer (skin sensitizer alert)"},
      {"smiles": "O=C(O)/C=C/C(=O)O.c1ccc(C(O[C@H]2CCCN(CCc3ccc4c(c3)OCO4)C2)c2ccccc2)cc1", "Nrf2/ARE luciferase activation call": "not active ARE inducer (skin sensitizer alert)"}
    ]}
  ]
}
